Bioassay records deposited in PubChem BioAssay by National Center for Advancing Translational Sciences (NCATS).
Only a selection was taken, and hits are over-represented in it overall.
Tb PYK inh – qHTS of Trypanosoma Brucei Inhibitors | 410,000 compounds, 0.12% hits | AID 624173, 2012 | Potency, µM (series often up to 76.8 µM), for inactives: at the top dose activity, negative = inhibition, most hits filed as inhibitors | TbPYK enzyme, Kinase-Glo Plus ATP luminescence, 45 min | pyruvate kinase (Trypanosoma brucei), Q57TT1; also: potency is read from the fitted curve at half-maximal effect; % is scaled to controls: 0 for no effect and ±100 for the full control effect; nearly all actives have a fitted effect of over 50% in size
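Enzyme and substrate buffer are dispensed first and compound is pin-transferred. ADP at 130 uM final then starts the reaction, which runs 45 min at room temperature. Detection reagent is added for 10 min before luminescence is imaged.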
FBPA Giardia inh – qHTS Assay for Inhibitors of Fructose-1,6-bisphosphate Aldolase from Giardia Lamblia. A8B2U2. purified Giardia FBPA. Potency, µM (highest dose often 59.6 µM), for the others: at the highest dose activity, negative = inhibition, most hits filed as inhibitors. 290,000 compounds, 0.71% hits. AID 2451, 2010; also: potency is read from the fitted curve at half-maximal effect; % is scaled to controls: 0 for no effect and ±100 for the full control effect; nearly all actives have a fitted effect of over 55% in size
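40 nM FBPA preincubated 10 min at RT with compound (up to 57.5 uM final), then substrate plus GAPDH/TPI/NAD/arsenate coupling and diaphorase/resazurin added. Fluorescence read after 20 min at RT, 525/598 nm.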
LmPK inh – qHTS Assay for Inhibitors of Leishmania Mexicana Pyruvate Kinase (LmPK). 290,000 compounds, 0.37% hits. Q27686. Potency, µM (series often up to 57.5 µM), without a hit: top-dose activity change, negative = inhibition, most hits filed as inhibitors. purified LmPK, Kinase-Glo ATP luminescence, 1 h; also: potency is read from the fitted curve at half-maximal effect; % is scaled to controls: 0 for no effect and ±100 for the full control effect
Target sequence (Q27686 whole entry, looked up): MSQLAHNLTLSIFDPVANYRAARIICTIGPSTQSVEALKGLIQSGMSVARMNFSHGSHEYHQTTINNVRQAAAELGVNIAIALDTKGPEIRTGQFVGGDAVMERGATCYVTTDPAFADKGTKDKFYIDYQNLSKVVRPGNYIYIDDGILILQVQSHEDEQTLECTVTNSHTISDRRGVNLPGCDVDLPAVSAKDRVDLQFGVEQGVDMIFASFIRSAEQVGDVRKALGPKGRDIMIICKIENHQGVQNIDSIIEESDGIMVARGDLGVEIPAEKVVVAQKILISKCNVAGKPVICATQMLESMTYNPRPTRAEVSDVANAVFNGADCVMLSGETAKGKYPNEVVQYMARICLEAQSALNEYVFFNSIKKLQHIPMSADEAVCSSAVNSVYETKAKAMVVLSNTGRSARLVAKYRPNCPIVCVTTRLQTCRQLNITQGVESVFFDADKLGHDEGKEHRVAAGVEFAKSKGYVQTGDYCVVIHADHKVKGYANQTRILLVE
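qHTS format; LmPK 0.1 nM; substrates PEP 0.5 mM and ADP 0.1 mM. One-hour room-temperature incubation, then coupled luciferase luminescence; 0.5 nM enzyme wells mark activation.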
CHX counter – Cycloheximide Counterscreen for Small Molecule Inhibitors of Shiga Toxin; cell reporter, cycloheximide protein synthesis inhibition counterscreen; max response, %; 300,000 compounds, 12% hits; AID 2314, 2010; in the data active = max response mostly above about 13%, no sharp cut-off; inactive = mostly below about 14%; also: read at 38.3 µM for the half of the compounds with a filed dose; 0% is about no effect
Shiga inhibitor – A qHTS for Small Molecule Inhibitors of Shiga Toxin. Vero cells, Shiga toxin protein synthesis inhibition reporter. inhibition, % at 38.7 µM. 290,000 compounds, 9.2% hits. AID 2315, 2010; in the data active = inhibition mostly above about 28%, no sharp cut-off; inactive = mostly below about 43%; also: 0% is about no effect
Sm TGR block – qHTS Assay for the Inhibitors of Schistosoma Mansoni Peroxiredoxins. Schistosoma mansoni thioredoxin glutathione reductase (TGR), Q962Y6. purified TGR, DTNB reduction, TNB absorbance 405 nm. Potency, µM (doses to about 114 µM), inactives show at the top dose activity change, negative = inhibition, hits mostly inhibitors. 360,000 compounds, 3% hits; also: potency is read from the fitted curve at half-maximal effect; % is scaled to controls: 0 for no effect and ±100 for the full control effect; nearly all actives have a fitted effect of over 60% in size
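TGR 20 nM + NADPH 100 uM (dispensed conc.), cpd preinc 15 min RT; start with NADPH (500 uM addition) then DTNB (15 mM addition). Kinetic TNB absorbance, 405 nm filter. Four-parameter Hill fit across titration.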
* marks the source's active call; other numbers are inactive results; [ ] = remark or other dose. Unless noted, calls follow the shape of the dose curve; as a rule, active = well fitted curve in the direction sought with a large enough effect; inconclusive = small, poorly fitted or top-dose-only effect, or another doubt; inactive = no such curve, though single readings can be large; an effect the other way counts as inactive or inconclusive.

COc1cc2cc(CCCOC(=O)c3ccc4c(c3)OCO4)oc(=O)c2cc1OC was read as Tb PYK inh -2.1% and Sm TGR block 50.1µM*.
Cc1ccc(S(=O)(=O)NCC(NCc2ccc(F)cc2)c2ccccc2)cc1 (stereo not drawn) was read as Tb PYK inh -4.3% and Sm TGR block 4.8%.
For O=C(NCCc1ccc(Cl)cc1)Nc1ccc(F)cc1 the results were Tb PYK inh -8.6%, FBPA Giardia inh 0.1%, LmPK inh 1.3%, CHX counter 28.7* and Shiga inhibitor 49.6.
For O=[N+]([O-])c1cc(/C=N\O)ccc1Oc1ccc(F)cc1 the results were Tb PYK inh 0.3%, FBPA Giardia inh -0.9%, LmPK inh 4.8%, CHX counter 26.8* and Shiga inhibitor 27.4.
`OC[C@@H]1CN(Cc2ccc(F)cc2)C[C@H](n2cnc3c(NCc4ccc(F)cc4)ncnc32)O1` gave Tb PYK inh -0.2%.
Screening COc1ccc(CCNC(=S)NC(=O)c2ccccc2)cc1C returned Tb PYK inh 0.4%, FBPA Giardia inh -11.5%, LmPK inh 3.0%, CHX counter 8.4*, Shiga inhibitor 16.8 and Sm TGR block 3.55µM*.
COc1ccc(-c2csc(Nc3cccnc3)n2)cc1 was read as Tb PYK inh -3.0%, FBPA Giardia inh -9.4%, LmPK inh 3.1%, CHX counter 51.6*, Shiga inhibitor 98.8* and Sm TGR block 5.3%.
O=c1[nH]c(C2CCN(S(=O)(=O)/C=C/c3ccccc3)CC2)nc2c1nnn2Cc1ccccc1 was read as Tb PYK inh -9.3%, FBPA Giardia inh 4.5%, LmPK inh -0.6%, CHX counter -2.7, Shiga inhibitor -12.0 and Sm TGR block 0.0%.
Screening O=C(CSc1ccc(-c2ccccc2)nn1)NC1CCCC1 returned Tb PYK inh -7.1%, FBPA Giardia inh 5.7%, LmPK inh 7.2%, CHX counter 8.0, Shiga inhibitor -6.5 and Sm TGR block -24.4%.
O=C(Nc1ccc(Br)cc1)c1cccc(OC(=S)N2CCOCC2)c1 was read as Tb PYK inh -10.1%, FBPA Giardia inh -9.4%, LmPK inh 4.4%, CHX counter 19.4*, Shiga inhibitor 50.2* and Sm TGR block 3.2%.
`COc1cc(-c2noc(-c3ccc(NC4CCCCC4)c([N+](=O)[O-])c3)n2)cc(OC)c1OC` gave Tb PYK inh -1.2% and Sm TGR block -18.2%.
Cc1ccccc1-c1cc2nc(NCCc3ccncc3)n(C)c(=O)c2s1 was read as Tb PYK inh 1.7%.
`CNC(=O)c1c[nH]c2ccc(S(=O)(=O)Nc3cccc(Cl)c3C)cc2c1=O` gave Tb PYK inh -9.5% and Sm TGR block -24.4%.
`O=C(NCc1cccnc1)C(=O)Nc1nc2ccccc2s1` gave Tb PYK inh -2.0%, FBPA Giardia inh -0.5%, LmPK inh -10.4%[11.5 µM], CHX counter 38.8*, Shiga inhibitor 93.4* and Sm TGR block 3.8%.
Cc1cc(C)c2c(c1)NC(C(=O)O)C1CC=CC21 (stereo not drawn) was read as Tb PYK inh inconclusive, FBPA Giardia inh -14.3%, LmPK inh -2.4%, CHX counter -0.4, Shiga inhibitor -6.4 and Sm TGR block 0.631µM*.
Screening Cc1cccc(NC(=O)Cn2ncc3c4ccccc4n(Cc4ccccc4)c3c2=O)c1C returned Tb PYK inh -1.1% and Sm TGR block -3.5%.
For COC(=O)C[C@@H]1C[C@@H]2c3cc(NC(=O)NC4CCCCC4)ccc3O[C@@H]2[C@H](CO)O1 the results were Tb PYK inh 0.7%.
Screening Cn1c(-c2ccc(C(C)(C)C)cc2)n[nH]c1=S returned Tb PYK inh inconclusive, FBPA Giardia inh 3.2%, LmPK inh -22.6%, CHX counter 36.1*, Shiga inhibitor 59.2* and Sm TGR block 1.5%.
`N#Cc1ccc(C(=O)Nc2nc3ccccc3[nH]2)cc1` gave Tb PYK inh -2.1%, FBPA Giardia inh 27.3%, LmPK inh -1.9%, CHX counter 34.8*, Shiga inhibitor 58.9* and Sm TGR block 2.4%.
For Cn1ccnc1C(=O)c1ccc(S(=O)(=O)N2CCCC2)cc1 the results were Tb PYK inh 1.1%, FBPA Giardia inh -2.4%, LmPK inh 1.8%, CHX counter 13.8*, Shiga inhibitor 28.2 and Sm TGR block -3.6%.
For Cc1cc(S(=O)(=O)NCC(c2ccco2)S(=O)(=O)c2ccccc2)ccc1F (stereo not drawn) the results were Tb PYK inh -1.4% and Sm TGR block inconclusive.
Screening Cc1ccc(N2CCN(C(=O)c3cnn(-c4ccc(F)cc4F)c3C3CCN(C(=O)OC(C)(C)C)CC3)CC2)c(C)c1 returned Tb PYK inh -1.5%[15.4 µM] and Sm TGR block -10.0%.
For COc1cccc(NC(=O)N2CCC3(CC2)OCCO3)c1 the results were Tb PYK inh 5.6%, FBPA Giardia inh 5.6%, LmPK inh -6.3%, CHX counter 31.1*, Shiga inhibitor 60.8* and Sm TGR block -11.7%.
For CSc1ccccc1OCc1cc(C(=O)N(C)Cc2ccc(C)o2)no1 the results were Tb PYK inh inconclusive, FBPA Giardia inh -1.6%, LmPK inh -0.4%, CHX counter 54.0*, Shiga inhibitor 79.4* and Sm TGR block 7.94µM*.
For O=[N+]([O-])c1ccc(SCc2c(F)cccc2Cl)nc1 the results were Tb PYK inh -0.6%, FBPA Giardia inh 6.8%, LmPK inh 2.6%, CHX counter 18.8*, Shiga inhibitor 20.1 and Sm TGR block -2.1%.
CCn1cc(/C=C(\NC(=O)c2ccccc2F)C(=O)NCCCn2ccnc2)c2ccccc21 was read as Tb PYK inh 2.2%, FBPA Giardia inh 1.9%, LmPK inh -3.8%, CHX counter 5.6, Shiga inhibitor -11.9 and Sm TGR block 57.8%.
Screening COc1ccc(OC)c(NC(=O)c2cc(S(=O)(=O)NCCc3ccc(Cl)cc3)ccc2F)c1 returned Tb PYK inh 0.3% and Sm TGR block 9.9%.
CC(=O)c1ccc(NC2=NCCCS2)cc1 was read as Tb PYK inh -7.0%, FBPA Giardia inh 6.5%, LmPK inh 5.0%, CHX counter 15.2, Shiga inhibitor 9.7 and Sm TGR block -3.0%.
COc1ccc(Cl)cc1NC(=O)C(C)n1c(=O)cc(C(F)(F)F)c2c(C)nn(C)c21 (stereo not drawn) was read as Tb PYK inh 3.4% and Sm TGR block -9.4%.
For O=c1[nH]c(-c2ccc(O)cc2)nc2scc(-c3cccs3)c12 the results were Tb PYK inh -6.9%, FBPA Giardia inh -4.7%, LmPK inh -2.8%, CHX counter 79.6*, Shiga inhibitor 107.7* and Sm TGR block 6.8%.
For CCOC(=O)C(=CNNc1ccccc1)C(=O)OCC the results were Tb PYK inh -0.7%, FBPA Giardia inh -4.7%, LmPK inh 3.6%, CHX counter 1.1, Shiga inhibitor 2.2 and Sm TGR block 2.24µM*.
